Screening data: PubChem, The Scripps Research Institute Molecular Screening Center
GPR151 activ = activators of human GPR151, primary screen, cell-based, PathHunter beta-arrestin, luminescence | G-protein coupled receptor 151 (Homo sapiens), Q8TDV0 | 650,000 compounds, 1% hits | PathHunter beta-arrestin GPR151 cells | activation, % at 11.2 µM | AID 1508602, 2020; in the data active = activation above about 4.9%
FBW7 activator = FBW7 E3 ligase activators, primary screen, biochemical, AlphaScreen, human; 650,000 compounds, 0.13% hits; AlphaScreen FBW7–phospho-cyclin E peptide binding, activator screen; AID 1259310, 2017; normalized activity (activation), % at 26.1 µM; in the data active = normalized activity above about 1.9%;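 also: purified mutant Fbw7 with reduced substrate affinity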
Target sequence (Q969H0 whole entry, looked up): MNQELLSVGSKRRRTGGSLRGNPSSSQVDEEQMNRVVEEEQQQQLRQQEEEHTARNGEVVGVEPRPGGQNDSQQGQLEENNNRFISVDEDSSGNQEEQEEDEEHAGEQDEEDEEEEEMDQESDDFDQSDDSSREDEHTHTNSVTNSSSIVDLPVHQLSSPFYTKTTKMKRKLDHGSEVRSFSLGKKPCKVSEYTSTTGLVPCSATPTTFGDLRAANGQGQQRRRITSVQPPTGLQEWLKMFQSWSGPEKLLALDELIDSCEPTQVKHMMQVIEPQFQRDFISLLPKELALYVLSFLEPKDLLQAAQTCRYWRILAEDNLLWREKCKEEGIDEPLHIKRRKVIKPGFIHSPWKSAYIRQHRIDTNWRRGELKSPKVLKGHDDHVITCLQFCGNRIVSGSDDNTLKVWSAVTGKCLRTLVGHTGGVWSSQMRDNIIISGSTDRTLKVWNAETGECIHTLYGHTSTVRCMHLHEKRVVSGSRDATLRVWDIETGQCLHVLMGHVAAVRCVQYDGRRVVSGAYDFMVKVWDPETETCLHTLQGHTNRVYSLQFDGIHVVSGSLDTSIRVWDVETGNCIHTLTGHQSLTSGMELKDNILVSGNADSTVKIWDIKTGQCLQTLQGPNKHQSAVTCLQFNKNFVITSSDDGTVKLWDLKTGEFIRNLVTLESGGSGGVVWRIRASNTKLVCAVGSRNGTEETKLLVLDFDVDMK
MITF primary = MITF inhibitors, primary screen, biochemical, AlphaScreen, human | AID 1259374, 2018 | AlphaScreen MITF homodimerization, bead proximity signal | Microphthalmia-associated transcription factor (Homo sapiens), O75030 | inhibition, % at 2.6 µM | 650,000 compounds, 0.91% hits; in the data active = inhibition above about 50%
TEAD-YAP block = TEAD-YAP interaction inhibition, primary screen, TEAD-YAP interaction inhibitor project, luminescence, HEK-TIYL cells | TEAD-Gal4/YAP UAS-luciferase luminescence | inhibition, % at 9.12 µM | 640,000 compounds, 1.4% hits; in the data active = inhibition above about 32%
GPR151 conf act = GPR151 activators, triplicate retest, confirmation, cell-based, PathHunter beta-arrestin, luminescence. shares compounds with GPR151 activ. AID 1508609, 2020. GPR151 PathHunter beta-arrestin cells, 90 min; % of EA-reagent control over plate median. activation, % at 11.2 µM. 6,700 tested, under 10 active;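 active = mean percent activation across replicates above the confirmation screen cutoff of 4.91%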
GPR119 counter = GPR119 activators in beta-arrestin cells, counter-screen for GPR151 activator project, cell-based, PathHunter beta-arrestin, luminescence, triplicate; shares compounds with GPR151 activ; 90 min; 0 = compound-well median, 100 = enzyme-acceptor control; activation, % at 11.2 µM; 6,700 compounds, 0.3% hits; AID 1508611, 2020;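 active = mean percent activation in the counterscreen above 29.09%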;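 also: counterscreen on off-target GPR119 to flag nonselective hits from the GPR151 activator screen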
Large screens that a line does not name were inactive (follow-up assays come after a bar, where shown); ! = repeats disagree. The list is not random: actives were taken first. Their share in the collection is about 3.5%.

CCCCNC(=O)CCn1nc(-c2ccccc2)c2ccccc2c1=O	none
CCC(=O)NNc1nc2ccc(OC)cc2s1	GPR151 activ 6.3 | GPR151 conf act inactive | GPR119 counter inactive
O=C(Nc1cccc(-c2nc3ccccc3s2)c1)C12CC3CC(CC(C3)C1)C2	GPR151 activ 5.5 | GPR151 conf act inactive | GPR119 counter inactive
CCN1CCSc2ccc(C(=O)NCC3CCCO3)cc21 (stereo not given)	GPR151 activ 8.1 | GPR151 conf act inactive | GPR119 counter inactive
C/C(=N\Nc1ccc(S(=O)(=O)Nc2ccccc2C(=O)O)cc1[N+](=O)[O-])c1ccco1	none
CC1CCCN(C(=O)c2cccc(Cl)c2)C1 (stereo not given)	none
CC(C)(C)C1CCC(OC(=O)CCC(=O)N2CCCCC2)CC1 (stereo not given)	GPR151 activ 11 | GPR151 conf act inactive | GPR119 counter inactive
CCCC(=O)Nc1cccc(Oc2ccc3c(c2)C(=O)NC3=O)c1	GPR151 activ 6.0 | GPR151 conf act inactive | GPR119 counter inactive
COc1ccc(Nc2nc(=S)[nH]c3cc(OC)c(OC)cc23)cc1OC	GPR151 activ 6.6 | GPR151 conf act inactive | GPR119 counter inactive
Cc1ccc(-n2[nH]c(C)c(C=Nc3ccc(S(N)(=O)=O)cc3)c2=O)cc1	none
CCCC1CCc2c(sc(NS(=O)(=O)c3ccc(NC(C)=O)cc3)c2C(N)=O)C1 (stereo not given)	GPR151 activ 10.0 | GPR151 conf act inactive | GPR119 counter inactive
O=C(c1cccc(F)c1)N1CCN(Cc2ccccn2)CC1	none
O=C(CCS(=O)(=O)Cc1ccccc1)NCc1ccc2c(c1)OCO2	none
O=c1c(O)c(-c2ccccc2)oc2cc(O)cc(O)c12	none
CCOc1cc(C)c(C(C)C)cc1S(=O)(=O)N1CCN(C)CC1	none
Cc1ccc(OC(=O)c2ccc(N3C(=O)c4cccc([N+](=O)[O-])c4C3=O)cc2)cc1C	GPR151 activ 5.9 | GPR151 conf act inactive | GPR119 counter inactive
CCN(CCCNC(=O)CCC(=O)N1CCOc2ccc(Cl)cc21)Cc1ccccc1	none
CN(c1ccc(C(=O)Nc2ccccc2)cc1)S(=O)(=O)c1ccccc1	none
O=[N+]([O-])c1ccc(CNC2CCCC2)cc1	none
CCOC(=O)c1c(C)c(C(=O)NCCC(C)C)c(C)n1C	GPR151 activ 11.8 | GPR151 conf act inactive | GPR119 counter inactive
O=C(Cn1nnc(-c2ccccc2Cl)n1)Nc1ccccc1Cl	GPR151 activ 4.9 | GPR151 conf act inactive | GPR119 counter inactive
O=C(Nc1nnc(N2CCCC2)s1)Nc1ccccc1F	none
CCOc1ccc(C(=O)Nc2nnc(S(=O)(=O)N3CCCCC3)s2)cc1	GPR151 activ 5.0 | GPR151 conf act inactive | GPR119 counter inactive
O=C(CNCc1cccnc1)Nc1ccc(OC(F)(F)F)cc1	none
CC(C)CC(=O)NC1(C(F)(F)F)NC(=O)N(CC(C)C)C1=O (stereo not given)	none
CCOCCOC(=O)C1=C(C)NC2=C(C(=O)CCC2)C1c1ccc(F)c(F)c1 (stereo not given)	GPR151 activ 11.7! | GPR151 conf act inactive | GPR119 counter inactive
COc1cc(/C=N/NC(=O)c2ccccn2)ccc1OC(C)=O	none
CC1(C)OC(=O)C(=CNC(CCC(N)=O)C(=O)O)C(=O)O1 (stereo not given)	GPR151 activ 6.4 | GPR151 conf act inactive | GPR119 counter inactive
c1nc(NC2CC2)c2[nH]c(N3CCOCC3)nc2n1	GPR151 activ 5.0 | GPR151 conf act inactive | GPR119 counter inactive
O=C(NC(c1cccc([N+](=O)[O-])c1)c1cc(Cl)c2cccnc2c1O)c1cccnc1 (stereo not given)	none
CC(C)NC(=O)c1cccc(NC(=O)Nc2ccc(-c3cn[nH]c3)cc2OCCN(C)C)c1	GPR151 activ 5.3 | GPR151 conf act inactive | GPR119 counter inactive
CC(C)(C)C(=O)NC(=O)Nc1ncc(S(C)(=O)=O)c(-c2ccc(C(F)(F)F)cc2)n1	GPR151 activ 8.0 | GPR151 conf act inactive | GPR119 counter inactive
CCc1cccc(NC(=O)c2sccc2S(=O)(=O)N(C)c2ccc(C)cc2)c1	GPR151 activ 6.0 | GPR151 conf act inactive | GPR119 counter inactive
CC(=O)NCC1Cc2cccc(-c3ccc(S(C)(=O)=O)cc3)c2O1 (stereo not given)	GPR151 activ 7.3 | GPR151 conf act inactive | GPR119 counter inactive
c1ccc(-n2cnc3c(NCc4cccnc4)nc(-c4ccc(N5CCOCC5)nc4)nc32)cc1	GPR151 activ 5.7, TEAD-YAP block 46 | GPR151 conf act inactive | GPR119 counter inactive
CN(CC(=O)NN)S(=O)(=O)c1ccc(Cl)cc1	GPR151 activ 6.3 | GPR151 conf act inactive | GPR119 counter inactive
C=CCC(CC=C)(C(=O)O)c1ccccc1	GPR151 activ 5.8 | GPR151 conf act inactive | GPR119 counter inactive
CCOc1ccc(CCNS(=O)(=O)c2c(C)n[nH]c2C)cc1OCC	GPR151 activ 5.6 | GPR151 conf act inactive | GPR119 counter inactive
COc1ccc2cc(S(=O)(=O)NC3CCCCC3)ccc2c1	GPR151 activ 5.2 | GPR151 conf act inactive | GPR119 counter inactive
Cc1nnc(NC(=O)C2CCN(c3nc4ccccc4s3)CC2)s1	none
CC(C)C(=O)Nc1nnc(SCc2ccc(Cl)cc2)s1	GPR151 activ 5.1 | GPR151 conf act inactive | GPR119 counter inactive
Cc1ccc(N2C(=O)CSC23C(=O)Nc2ccccc23)cc1Br (stereo not given)	GPR151 activ 5.0 | GPR151 conf act inactive | GPR119 counter inactive
Cc1sc(NC(=O)c2cccnc2)nc1-c1ccc2c(c1)CCN2C(=O)CC(C)(C)C	none
COc1ccccc1-c1nnc(NC(=O)c2ccc([N+](=O)[O-])s2)o1	GPR151 activ 14.6 | GPR151 conf act inactive | GPR119 counter inactive
COc1ccc(CN2CCOc3ccc(CN4C[C@@H](C)O[C@@H](C)C4)cc3C2)cc1OC	none
CC1(C)CC2(CCO1)OC(=O)CC2C(=O)NCc1ccccc1 (stereo not given)	GPR151 activ 5.6 | GPR151 conf act inactive | GPR119 counter inactive
